# Reference: PubChem BioAssay (NCATS)
# Inconclusive results are not listed. Where a call stands in place of a potency, no number is given. Active and inactive are the calls of the source. Unless noted, calls come from the whole dose curve.
# Columns and labels:
# [1] = qHTS for Inhibitors of the Functional Ribonucleoprotein Complex (vRNP) of Lassa (LASV) Arenavirus: LASV Primary Screen - GLuc reporter signal (AID 1347082; calls by dose curve; tested in HEK293 reporter line; note: nearly all actives have a fitted effect of over 60% in size; note: potency is the fitted concentration of half-maximal effect)
# [2] = qHTS for Inhibitors of the Functional Ribonucleoprotein Complex (vRNP) of Lassa (LASV) Arenavirus: Viability assay - alamar blue signal for LASV Primary Screen (AID 1347083; calls by dose curve; tested in HEK293 reporter line; note: nearly all actives have a fitted effect of over 80% in size; note: potency is the fitted concentration of half-maximal effect)
# [3] = qHTS for Inhibitors of the Functional Ribonucleoprotein Complex (vRNP) of Lymphocytic Choriomeningitis Arenaviruses (LCMV): Viability assay - alamar blue signal for LCMV Primary Screen (AID 1347085; calls by dose curve; tested in HEK293 reporter line; note: nearly all actives have a fitted effect of over 80% in size; note: potency is the fitted concentration of half-maximal effect)
# [4] = target: Nucleoprotein (Lymphocytic choriomeningitis virus (strain Armstrong)) (UniProt P09992); assay: qHTS for Inhibitors of the Functional Ribonucleoprotein Complex (vRNP) of Lymphocytic Choriomeningitis Arenaviruses (LCMV): LCMV Primary Screen - GLuc reporter signal (AID 1347086); note: nearly all actives have a fitted effect of over 70% in size; note: potency is the fitted concentration of half-maximal effect
# [5] = Primary qHTS for inhibitors of SARS-S pseudo-typed particle cell entry (AID 1479145); note: nearly all actives have a fitted effect of over 45% in size
# [6] = Primary qHTS for Huh7 cytotoxicity: counterscreen for inhibitors of MERS-S pseudotyped particle cell entry (AID 1479147); details: outcome: dose series up to 57.1 µM unless noted
# [7] = Primary qHTS for inhibitors of MERS-S pseudo-typed particle cell entry (AID 1479149); note: nearly all actives have a fitted effect of over 60% in size
# [8] = Primary qHTS for Vero E6 cytotoxicity: counterscreen for inhibitors of SARS-S pseudo-typed particle cell entry (AID 1479150); details: outcome: dose series up to 57.1 µM unless noted
# [9] = Cytotoxicity counterscreen for inhibitors of SARS-CoV-2 cell entry (AID 1645845); note: nearly all actives have a fitted effect of over 50% in size
# Outline: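 HEK293-ACE2 cells (Expi293F stably expressing human ACE2) seeded overnight, then compound for 1 h plus 48 h at 37C. Viability as ATP content by luminescence; normalized to wells with cells and media-only wells.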
# [10] = Primary qHTS to identify inhibitors of SARS-CoV-2 cell entry (AID 1645846); details: activity change, negative = inhibition: at 57.1 µM (top of the series) unless noted; note: nearly all actives have a fitted effect of over 45% in size
# Outline: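 HEK293-ACE2 (Expi293F, stable hACE2), 1500 cells/well, o/n 37C; cpd 23 nL pin, 1 h; MLV-PP w/ SARS-CoV-2-S (Wuhan-Hu-1, Δ19 C-term); 48 h 37C; Bright-Glo luminescence; normalized vs S-PP and bald PP.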
# CRL-7250 = normal cell line; assay: qHTS assay to identify novel small-molecules to repurpose for Merkel cell carcinoma treatment (AID 1296009; active = well fitted curve in the direction sought with a large enough effect; an effect the other way counts as inactive or inconclusive; note: nearly all actives have a fitted effect of over 60% in size); details: MCC and control cell lines, CellTiter-Glo viability, 72 h; series mostly up to 92 µM
# Outline: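 Cells were incubated with compound for 72 hr at 37 degree celsius before CellTiter-Glo addition. Luminescence was normalized with no-cell wells as full cytotoxicity and DMSO as baseline.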
# [11] = target: Alpha-galactosidase (Coffea arabica) (UniProt Q42656); assay: Counterscreen for Glucocerebrosidase Inhibitors: qHTS Assay for Coffee Bean alpha-Galactosidase at pH 4.5 (AID 957; active = well fitted curve in the direction sought with a large enough effect; an effect the other way counts as inactive or inconclusive)
# Outline: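 Green coffee bean enzyme (2 nM final) was incubated with compounds (0.7 nM to 77 uM) and 4-methylumbelliferyl alpha-D-galactopyranoside (80 uM final) in 50 mM citric acid, 0.005% Tween-20, pH 4.5, 20 min at room temperature; AC50 from Hill fits.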
# [12] = target: Alpha-galactosidase (Coffea arabica) (UniProt Q42656); assay: Counterscreen for Glucocerebrosidase Inhibitors: qHTS Assay for Coffee Bean alpha-Galactosidase at pH 5.9 (AID 998; active = well fitted curve in the direction sought with a large enough effect; an effect the other way counts as inactive or inconclusive)
# Outline: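 Green coffee bean enzyme (2 nM) with 4-methylumbelliferyl alpha-D-galactopyranoside (80 uM) in 50 mM citric acid, 0.005% Tween-20, pH 5.9, 20 min at room temperature; compounds 0.7 nM–77 uM. Stopped at pH 10, fluorescence Ex365/Em440; Hill-fit AC50.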
# [13] = Validation screen for inhibitors of Lassa infection (AID 463096)
# [14] = Inducers of the Endoplasmic Reticulum Stress Response (ERSR) in human glioma: Validation (AID 504836; active = well fitted curve in the direction sought with a large enough effect; an effect the other way counts as inactive or inconclusive)
# Outline: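 Stably transfected U87-MG glioma cells carrying a GRP78-based luciferase sensor; 16 h compound incubation. Luminescence end-point read 10 min after Bright-Glo addition at room temperature.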
# [15] = qHTS profiling of the MIPE4 collection as inhibitors of Plasmodium falciparum (3D7) proliferation (AID 743344; call rule not given here); details: P. falciparum 3D7 in erythrocytes, SYBR Green DNA fluorescence, 72 h; at 28.5 µM (top of the series) unless noted
# Outline: (§1)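 Erythrocytes infected with P. falciparum (0.3% parasitemia, 2.5% hematocrit) incubated with compounds 72 h at 37 C, 5% CO2. Lysis with saponin/Triton buffer containing SYBR Green I, overnight at room temperature in the dark; DNA fluorescence (485/535 nm) normalised to 0.29 uM artemisinin and DMSO.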
# [16] = qHTS profiling of the MIPE4 collection as inhibitors of Plasmodium falciparum (DD2) proliferation (AID 743345; call rule not given here); details: P. falciparum Dd2 in erythrocytes, SYBR Green DNA, 72 h; at 28.5 µM (top of the series) unless noted
# Outline: as §1
# [17] = qHTS profiling of the MIPE4 collection as inhibitors of Plasmodium falciparum (HB3) proliferation (AID 743347; call rule not given here); details: P. falciparum HB3 in erythrocytes, SYBR Green DNA, 72 h; at 28.5 µM (top of the series) unless noted
# Outline: as §1
# [18] = target: ATP-dependent 6-phosphofructokinase (Trypanosoma brucei brucei) (UniProt O15648); assay: qHTS Validation Assay to Find Inhibitors of T. brucei phosphofructokinase (AID 485368; active = well fitted curve in the direction sought with a large enough effect; an effect the other way counts as inactive or inconclusive); details: T. brucei PFK enzyme assay, qHTS 7-point titration; at 57.5 µM (top of the series)
# Outline: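 Activity was normalized between 1x (1.25 nM) PFK wells as no inhibition and enzyme-free wells as full inhibition, from luminescence after ADP-Glo detection of ADP made from 0.5 mM F6P and 0.1 mM ATP over 45 min.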
# [19] = target: Ubiquitin carboxyl-terminal hydrolase 1 (Homo sapiens) (UniProt O94782); assay: Inhibitors of USP1/UAF1: Pilot qHTS (AID 504865; active = well fitted curve in the direction sought with a large enough effect; an effect the other way counts as inactive or inconclusive;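 note: rhodamine fluorescence freed from ubiquitin-rhodamine substrate followed over time; top concentration of the series differs between compounds; nearly all actives have a fitted effect of over 35% in size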)
# Outline: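 1nM USP1/UAF1 + cpd, 15 min RT; start w/ Ub-Rho 150nM final; kinetic FL 480/540 nm, 6 reads q60 s. Buffer 50mM HEPES pH 7.8, 0.5mM EDTA, 1mM TCEP, 0.01% Tween-20, 0.1 mg/ml BSA.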
# [20] = S16 Schwann cell PMP22 intronic element beta-lactamase assay (AID 624044); note: nearly all actives have a fitted effect of over 15% in size
# Outline: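 Rat S16 Schwann cells with beta-Lac driven by a PMP22 intronic element, compound-treated 24 h at 37 °C. LiveBLAzer FRET B/G read: 460 nm normalized to potassium clavulanate vs DMSO; 535 nm FRET as viability; concentration-effect curves classified.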
# [21] = HTS Assay for Allosteric Antagonists of the Human D2 Dopamine Receptor: Hit Validation in HTRF (AID 624455; active = well fitted curve in the direction sought with a large enough effect; an effect the other way counts as inactive or inconclusive;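 note: stable D1 dopamine receptor cell line scored for blocking the D1 response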)
# Outline: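 Hits were examined in an HTRF assay using cells stably expressing the D1 dopamine receptor, scoring inhibition of the D1-mediated response. The preceding primary screen tracked calcium flux after an EC80 dopamine addition in force-coupled, inducible Hek293 Trex D2 cells.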
# [22] = target: Arylsulfatase A (Homo sapiens) (UniProt P15289); assay: qHTS screen for enhancers of Arylsulfatase A (ASA1): LOPAC Validation Assay (AID 720538; active = well fitted curve in the direction sought with a large enough effect; an effect the other way counts as inactive or inconclusive)
# Outline: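 Read-out: fluorescence at Ex=525/Em=598 nm after 1N NaOH final stop. Patient fibroblasts carrying ASA-I179S had 48h compound exposure, then 14h room-temperature pNCS hydrolysis (0.5mM final) in lysis buffer. Signal increase = enhanced activity.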
# Sequence of Nucleoprotein (Lymphocytic choriomeningitis virus (strain Armstrong)) (P09992 whole entry, looked up): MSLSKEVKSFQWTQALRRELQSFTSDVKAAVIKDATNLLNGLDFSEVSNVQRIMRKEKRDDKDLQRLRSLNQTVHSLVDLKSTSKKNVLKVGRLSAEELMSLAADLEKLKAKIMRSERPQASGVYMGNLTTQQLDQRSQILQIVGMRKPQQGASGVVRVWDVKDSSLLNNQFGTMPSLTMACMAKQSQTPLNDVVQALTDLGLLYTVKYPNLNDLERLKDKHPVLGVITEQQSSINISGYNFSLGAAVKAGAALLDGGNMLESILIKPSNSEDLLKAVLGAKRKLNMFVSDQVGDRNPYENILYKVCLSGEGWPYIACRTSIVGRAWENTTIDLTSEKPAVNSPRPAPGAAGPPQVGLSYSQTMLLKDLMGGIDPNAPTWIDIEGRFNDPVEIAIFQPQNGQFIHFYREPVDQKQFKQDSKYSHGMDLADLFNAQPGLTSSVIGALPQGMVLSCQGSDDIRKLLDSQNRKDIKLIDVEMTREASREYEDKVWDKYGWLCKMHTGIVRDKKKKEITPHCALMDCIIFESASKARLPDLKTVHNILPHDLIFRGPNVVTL
# Sequence of Alpha-galactosidase (Coffea arabica) (Q42656 whole entry, looked up): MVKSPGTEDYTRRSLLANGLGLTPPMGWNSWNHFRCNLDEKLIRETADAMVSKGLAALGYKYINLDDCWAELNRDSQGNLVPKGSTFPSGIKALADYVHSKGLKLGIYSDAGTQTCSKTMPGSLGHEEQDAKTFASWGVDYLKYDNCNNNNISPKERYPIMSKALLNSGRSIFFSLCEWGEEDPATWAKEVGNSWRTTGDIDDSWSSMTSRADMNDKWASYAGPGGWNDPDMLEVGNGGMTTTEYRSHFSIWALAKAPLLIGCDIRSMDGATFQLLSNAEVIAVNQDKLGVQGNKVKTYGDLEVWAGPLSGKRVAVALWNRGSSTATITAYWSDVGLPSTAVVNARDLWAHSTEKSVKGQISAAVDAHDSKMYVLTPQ
# Sequence of Ubiquitin carboxyl-terminal hydrolase 1 (Homo sapiens) (O94782 whole entry, looked up): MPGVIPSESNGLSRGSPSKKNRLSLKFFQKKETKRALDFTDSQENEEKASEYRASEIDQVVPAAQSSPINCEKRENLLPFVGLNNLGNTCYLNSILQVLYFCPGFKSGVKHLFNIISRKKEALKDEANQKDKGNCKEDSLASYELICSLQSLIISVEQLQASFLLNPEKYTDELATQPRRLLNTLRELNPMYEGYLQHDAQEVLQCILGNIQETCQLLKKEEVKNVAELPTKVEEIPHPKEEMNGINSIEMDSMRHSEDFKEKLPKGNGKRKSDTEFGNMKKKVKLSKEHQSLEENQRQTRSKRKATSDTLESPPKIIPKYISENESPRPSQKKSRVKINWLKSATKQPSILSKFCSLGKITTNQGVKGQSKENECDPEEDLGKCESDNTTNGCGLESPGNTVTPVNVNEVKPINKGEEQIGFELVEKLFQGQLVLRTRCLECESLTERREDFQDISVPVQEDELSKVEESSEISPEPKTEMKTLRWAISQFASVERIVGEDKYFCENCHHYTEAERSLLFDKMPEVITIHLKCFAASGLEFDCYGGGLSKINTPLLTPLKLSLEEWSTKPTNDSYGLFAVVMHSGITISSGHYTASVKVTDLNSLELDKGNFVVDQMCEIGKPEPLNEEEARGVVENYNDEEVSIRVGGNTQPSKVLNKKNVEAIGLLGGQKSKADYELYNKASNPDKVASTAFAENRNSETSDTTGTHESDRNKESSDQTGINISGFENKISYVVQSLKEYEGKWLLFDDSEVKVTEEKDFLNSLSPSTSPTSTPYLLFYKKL
# Sequence of Arylsulfatase A (Homo sapiens) (P15289 whole entry, looked up): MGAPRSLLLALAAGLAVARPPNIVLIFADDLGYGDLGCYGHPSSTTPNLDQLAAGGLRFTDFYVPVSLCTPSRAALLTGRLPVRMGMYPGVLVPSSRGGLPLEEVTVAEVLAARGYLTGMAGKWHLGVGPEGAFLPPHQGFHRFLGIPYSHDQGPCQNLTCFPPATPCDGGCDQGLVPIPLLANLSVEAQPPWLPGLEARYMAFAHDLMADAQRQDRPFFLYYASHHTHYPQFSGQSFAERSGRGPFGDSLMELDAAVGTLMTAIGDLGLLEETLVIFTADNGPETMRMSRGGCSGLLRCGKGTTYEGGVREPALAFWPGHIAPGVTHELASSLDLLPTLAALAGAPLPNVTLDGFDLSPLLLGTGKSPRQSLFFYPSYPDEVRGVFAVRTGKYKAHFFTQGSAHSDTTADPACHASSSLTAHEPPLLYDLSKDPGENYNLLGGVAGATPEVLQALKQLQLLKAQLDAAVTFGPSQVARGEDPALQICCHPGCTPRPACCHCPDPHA
# Sequence of ATP-dependent 6-phosphofructokinase (Trypanosoma brucei brucei) (O15648 whole entry, looked up): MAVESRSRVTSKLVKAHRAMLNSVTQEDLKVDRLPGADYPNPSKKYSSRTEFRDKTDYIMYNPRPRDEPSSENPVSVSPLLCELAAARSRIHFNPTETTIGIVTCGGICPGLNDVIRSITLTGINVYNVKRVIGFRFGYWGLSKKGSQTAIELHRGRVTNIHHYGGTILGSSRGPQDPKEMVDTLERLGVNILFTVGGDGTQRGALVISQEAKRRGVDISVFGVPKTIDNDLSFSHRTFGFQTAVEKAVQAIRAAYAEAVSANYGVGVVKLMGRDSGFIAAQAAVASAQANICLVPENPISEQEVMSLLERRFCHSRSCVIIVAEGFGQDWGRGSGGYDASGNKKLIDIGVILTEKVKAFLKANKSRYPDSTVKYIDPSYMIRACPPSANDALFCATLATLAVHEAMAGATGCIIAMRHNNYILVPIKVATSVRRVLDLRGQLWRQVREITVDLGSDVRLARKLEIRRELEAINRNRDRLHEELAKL
smiles,measurement,setting,value
CCCCCCCCCCCCCCCCCCCCCCO,Potency,[1],inactive
same,Potency,[2],inactive
same,Potency,[3],inactive
same,Potency,[4],inactive
same,outcome,[5],inactive [at 0.573 µM]
same,outcome,[6],inactive [at 0.573 µM]
same,outcome,[7],inactive [at 0.573 µM]
same,"activity change, negative = cytotoxicity",[8],2.8% [at 0.573 µM] (inactive)
same,Potency,[9],inactive
same,"activity change, negative = inhibition",[10],-17.8% [at 27.1 µM]
same,outcome,[10],inactive [at 0.702 µM]
same,Potency,CRL-7250,inactive
O=C(CCN1CCN(C(=O)OCc2cc(Cl)cc(Cl)c2)CC1)c1ccc2[nH]c(=O)oc2c1,Potency,[1],inactive
same,Potency,[2],inactive
same,Potency,[3],inactive
same,Potency,[4],inactive
same,Potency,[9],inactive
same,"activity change, negative = inhibition",[10],-26.2%
same,Potency,CRL-7250,inactive
Cc1ccc(C2=Nc3ccc(Cl)cc3OC2)cc1,Potency,[1],inactive
same,Potency,[2],inactive
same,Potency,[3],inactive
same,Potency,[4],inactive
same,Potency,[9],inactive
same,Potency,CRL-7250,inactive
CN1CCC(COc2cnc(-c3cccc(Cn4nc(-c5cccc(C#N)c5)ccc4=O)c3)nc2)CC1,Potency,[1],5.44 µM (active)
same,Potency,[2],0.153 µM (active)
same,Potency,[3],0.0611 µM (active)
same,Potency,[4],0.685 µM (active)
same,Potency,[9],inactive
same,Potency,CRL-7250,inactive
Cc1ccccc1C(C(=O)NC1CCCCC1)N(C(=O)Cn1ccnc1C)c1cccc(F)c1 (stereo not given),Potency,[1],inactive
same,Potency,[2],inactive
same,Potency,[3],inactive
same,Potency,[4],inactive
same,Potency,[9],inactive
same,"activity change, negative = inhibition",[10],-3.95%
same,Potency,CRL-7250,inactive
Cc1ccccc1C(C(=O)NC1CCCCC1)N(C(=O)CNc1ccc(C#N)cc1)c1cccc(F)c1 (stereo not given),Potency,[1],inactive
same,Potency,[2],inactive
same,Potency,[3],inactive
same,Potency,[4],inactive
same,Potency,[9],inactive
same,"activity change, negative = inhibition",[10],1.58%
same,Potency,CRL-7250,inactive
O=c1[nH]c(=O)n(C2CCCO2)cc1F (stereo not given),Potency,[1],inactive
same,Potency,[2],inactive
same,Potency,[3],inactive
same,Potency,[4],inactive
same,Potency,[9],inactive
same,"activity change, negative = inhibition",[10],-6.03%
same,Potency,CRL-7250,inactive
O=C(c1cncc(Br)c1)N1CCC(N2CCCC2)CC1,Potency,[1],inactive
same,Potency,[2],inactive
same,Potency,[3],inactive
same,Potency,[4],inactive
same,Potency,[9],inactive
same,Potency,[10],inactive
same,Potency,CRL-7250,inactive
O=[N+]([O-])c1ccc(-c2nc(-c3ccc(F)cc3)c(-c3ccncc3)[nH]2)cc1,outcome,[11],inactive
same,outcome,[12],inactive
same,Potency,[13],inactive
same,Potency,[1],inactive
same,Potency,[2],inactive
same,Potency,[3],inactive
same,Potency,[4],inactive
same,Potency,CRL-7250,inactive
O=C(Nc1nc2ccccc2n1CCN1CCOCC1)c1cccc([N+](=O)[O-])c1,outcome,[14],inactive
same,Potency,[1],inactive
same,Potency,[2],inactive
same,Potency,[3],inactive
same,Potency,[4],inactive
same,Potency,[9],inactive
same,"activity change, negative = inhibition",[10],-0.348%
same,Potency,CRL-7250,inactive
COc1ccc([C@@H]2CC(=O)c3c(O)cc(O[C@@H]4O[C@H](CO[C@@H]5O[C@@H](C)[C@H](O)[C@@H](O)[C@@H]5O)[C@@H](O)[C@H](O)[C@@H]4O)cc3O2)cc1O,Potency,[1],inactive
same,Potency,[2],inactive
same,Potency,[4],inactive
same,Potency,[5],inactive
same,outcome,[6],inactive
same,Potency,[7],inactive
same,outcome,[8],inactive
same,Potency,[9],inactive
same,"activity change, negative = inhibition",[10],-5.46%
same,Potency,CRL-7250,inactive
CCOC1OC(=O)C[C@H]1NC(=O)[C@@H]1CCCN1C(=O)[C@@H](NC(=O)c1ccc(N)c(Cl)c1)C(C)(C)C (stereo not given in full),"parasite growth, % of DMSO control",[15],265%
same,"parasite growth remaining, % of DMSO control (lower = more inhibition)",[16],97.4%
same,"growth, % of control",[17],216%
same,Potency,[1],inactive
same,Potency,[2],inactive
same,Potency,[3],inactive
same,Potency,CRL-7250,inactive
COc1cc2c(cc1OC)C1CC(=O)C(CC(C)C)CN1CC2 (stereo not given),outcome,[18],inactive
same,outcome,[14],inactive
same,Potency,[19],inactive
same,Potency,[20],inactive
same,outcome,[21],inactive
same,Potency,[22],inactive
same,Potency,[1],inactive
same,Potency,[2],inactive
same,Potency,[3],inactive
same,Potency,[4],inactive
same,Potency,[9],inactive
same,"activity change, negative = inhibition",[10],-3.6%
same,Potency,CRL-7250,inactive
